HepG2 tox = counter-screen for TGF-b inhibitors: cytotoxicity in HepG2 cells. HepG2 CAGA-GFP viability, ATP luminescence, 18 h. Potency, µM (highest dose often 46.1 µM), inactives show at the highest dose activity change, negative = cytotoxicity, most hits filed as cytotoxic. actives 0.76% (n = 410,000). AID 588856
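CellTiter-Glo luminescence gave cytotoxicity after 18 hours at 37 degrees C. The cells were HepG2 CAGA-GFP in 1% FBS DMEM, stimulated with 500 pg/mL TGF-beta after compound addition. %Activity was normalised to no-cell wells (complete cell-killing) and DMSO (no toxicity), and curves were fitted and classified.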
HT1080-NT tox = kills 2HG-producing HT-1080-NT fibrosarcoma cells. Potency, µM (titrated, usually from 46.1 µM), for the others: at the highest dose activity, negative = less viability, usual class: cytotoxic. HT-1080-NT fibrosarcoma viability, CellTiter-Glo ATP luminescence, 48 h. actives 1.6% (n = 360,000);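 also: NT is the 2HG producing partner of a matched IDH1 knockdown line; 0% = DMSO-treated cells and -100% = media-only wells without cells; nearly all actives have a fitted effect of over 55% in size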
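Read-out is CellTiter-Glo luminescence after 10 minutes at room temperature, following 48 hours' compound treatment of HT-1080-NT cells (750 cells/well, RPMI, 5% FBS, 37 degrees C).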
TGFb inhibitor = blocks TGF-b signaling; HepG2 CAGA-GFP TGF-b/SMAD3 reporter, GFP fluorescence, 18 h; TGF-beta stimulated, 500 pg/mL final; Potency, µM (series often up to 46.1 µM), for the others: at the top dose activity, negative = inhibition, usual class: inhibitors; actives 1.2% (n = 410,000); AID 588855; also: % is scaled to controls: 0 for no effect and ±100 for the full control effect; nearly all actives have a fitted effect of over 65% in size
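First, reporter cells (HEPG2 CAGA-GFP) rested 2 h at 37 degrees C. Next, compounds were pinned in and TGF-beta added to 500 pg/mL final. After 18 h, GFP was imaged per cell and summed per well.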
ATXN viability = cell viability loss in ATXN counter-screen. S2 cells (HEK-293 line with an ATXN2-luciferase reporter) viability, CellTiter-Fluor protease fluorescence, 24 h. Potency, µM (highest dose often 56.7 µM), actives largely listed as cytotoxic. actives 0.49% (n = 400,000); also: nearly all actives have a fitted effect of over 40% in size
HT1080 IDH1KD tx = HT-1080 IDH1 knockdown cell toxicity (counter line); HT-1080 IDH1 knockdown viability, ATP luminescence, 48 h; Potency, µM (series often up to 46.1 µM), inactives show at the highest dose activity, negative = toxicity, actives largely listed as cytotoxic; actives 2% (n = 360,000);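 also: 0% = DMSO wells and -100% = cell-free medium wells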
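Cytotoxicity counter-line: IDH1KD HT-1080, 48 h, CellTiter-Glo. Curves classed by r2, magnitude and activity.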
ATXN2 expr inh = ATXN2 expression inhibition; HEK-293 ATXN2-luciferase reporter, luminescence, 24 h; Potency, µM (doses to about 57 µM), for inactives: at the highest dose activity change, negative = inhibition, hits mostly inhibitors; actives 0.72% (n = 360,000); AID 1745845; also: % is scaled to controls: 0 for no effect and ±100 for the full control effect; nearly all actives have a fitted effect of over 55% in size
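qHTS (up to 57 uM final) was run with 24 h compound exposure of reporter cells at 37 °C. Each well was multiplexed: SteadyGlo luminescence measured ATXN2-luciferase expression after a fluorogenic Gly-Phe-AFC viability readout (25 uM final).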
* = called active by the depositor; i = inactive; ? = inconclusive; nt = no result shown; [ ] = another dose, or the depositor's remark. Sampled rows, rich in hits. Any-hit rate of the full collection: about 3.8%. Calls follow the shape of the dose curve; as a rule, active = well fitted curve in the direction sought with a large enough effect; inconclusive = small, poorly fitted or top-dose-only effect, or another doubt; inactive = no such curve, though single readings can be large; an effect the other way counts as inactive or inconclusive. Potency is read from the fitted curve at half-maximal effect.

SMILES | HepG2 tox | HT1080-NT tox | TGFb inhibitor | ATXN viability | HT1080 IDH1KD tx | ATXN2 expr inh
COc1ccc(OC)c(S(=O)(=O)Nc2ccc(C)c(C)c2)c1 | -13.9% | -6.0% | -0.8% | i | ? | 9.0%
COc1ccccc1C(=O)COC(=O)c1ccc(N(C)C)cc1 | -2.6% | -0.1% | 0.6% | i | -2.3% | 68.1%
CCc1ccc(Nc2n[n+](-c3ccccc3)c(-c3c(Cl)cccc3Cl)s2)cc1 | -108.0% | 20.6µM* | 7.08µM* | 10µM* | ? | 10µM*
COc1ccc(C(C(=O)NC2CCCCC2)N(C(=O)CCl)c2ccc(C)cc2)cc1 (stereo not drawn) | -39.5% | 0.82µM* | ? | nt | 1.16µM* | ?
O=C(Nc1ccc(F)c(F)c1)c1cnn2c1NC(=C1CC1)C=C2C(F)F | nt | 28.3% | nt | nt | 23.4% | nt
Cc1cnc(-n2ncc(C(=O)NCCc3cccnc3)c2C)nc1-c1cccs1 | nt | nt | nt | i | nt | nt
c1ccc(COc2cccc(-c3cc4nc(NCCc5ccncc5)ccn4n3)c2)cc1 | -62.6% | 18.4µM* | ? | ? | 23.1µM* | ?
O=C(O)CCCC[P+](c1ccccc1)(c1ccccc1)c1ccccc1 | nt | nt | nt | i | nt | 10.3%
NC(Cc1ccc(F)cc1)c1csc(Nc2ccc(C(=O)c3ccccc3)cc2)n1 (stereo not drawn) | 12.6µM* | ? | 11.2µM* | nt | 14.6µM* | ?
CCCCC[n+]1ccn(C2=C([O-])c3ccccc3C(=O)/C2=N\S(=O)(=O)c2ccccc2)c1 | 6.31µM* | ? | ? | i | 18.4µM* | ?
CNC(=O)c1ccc(Nc2nc(-c3ccccc3)nc3ccccc23)cc1 | -45.7% | 18.4µM* | 8.9% | i | 18.4µM* | 3.1%
O=C(CC1N=C2c3ccccc3N=C(SCC(=O)Nc3cccc(C(F)(F)F)c3)N2C1=O)NCc1cccs1 (stereo not drawn) | -23.3% | nt | ? | nt | nt | -17.6%
O=c1c2ccccc2sc2nc(C3CCCCC3)n(Cc3ccco3)c(=O)c12 | -1.2% | 14.0% | 0.1% | ? | -25.9% | 8.2%
O=[N+]([O-])c1cc2ccccc2c(O)c1O | 3.7% | -4.5% | 12.4% | i | -0.7% | nt
COc1ccc(/C=C\c2onc(C)c2S(=O)(=O)N2CCC(C(=O)Nc3ccc(Cl)cc3)CC2)cc1 | -21.6% | nt | -17.1% | nt | nt | nt
CC1CC(N(C(=O)c2ccccc2Cl)c2ccccc2)c2ccccc2N1 (stereo not drawn) | 0.6% | 23.1µM* | -7.2% | i | 23.1µM* | -12.3%
Cc1ccc2c(c1)CCCN2C(=O)CCc1nc2ccccc2c(=O)[nH]1 | 2.9% | 8.2µM* | -0.5% | i | ? | -4.8%
COc1cc(Cl)c(NS(=O)(=O)c2ccc(-c3ccc(=O)[nH]n3)o2)c(OC)c1 | 19.5% | -0.7% | ? | i | -1.9% | 0.3%
C=C1C(=O)O[C@@H]2[C@H]1[C@@H](OC(=O)/C(C)=C/C)C/C(C)=C\C(=O)/C=C(\C)[C@@H]2O | 11.2µM* | ? | 7.08µM* | 10µM* | ? | 6.31µM*
CCc1ccc(CN(Cc2ccco2)c2cnc(S(C)(=O)=O)nc2C(=O)Nc2c(C)cccc2C)cc1 | -29.3% | nt | ? | i | nt | 2.7%
Cc1cccc(Nc2nc(N)c([N+](=O)[O-])c(NCc3ccccc3)n2)c1 | 22.4µM* | ? | ? | i | 16.4µM* | -24.6%
O=C(Nc1ccc(CN2CCCCC2)cc1)Nc1ccc(Br)cc1Cl | 0.5% | -10.0% | 26.5% | ? | -12.7% | 14.1µM*
Cc1noc(C)c1COC(=O)c1ccc(F)c(S(=O)(=O)N2CCCCC2)c1 | 4.1% | -8.9% | -1.3% | i | ? | nt
COc1cccc(N2CCN(C(=O)c3nc(-c4ccc(Cl)cc4)n4c3CCCCC4)CC2)c1 | -37.6% | nt | 15.8µM* | ? | nt | -36.4%
Cc1ccc(-c2nc(NCCN(C)C)c3ccccc3n2)cc1 | -11.8% | ? | ? | i | 20.6µM* | -30.3%
SMILES | HepG2 tox | HT1080-NT tox | TGFb inhibitor | ATXN viability | HT1080 IDH1KD tx | ATXN2 expr inh
CN(Cc1ccc(Cl)s1)C(=O)CCl | -63.0% | 20.6µM* | 7.08µM* | nt | 8.2µM* | 13.4µM*
CCN(CC)CCNC(=O)c1ccc(NC(=O)c2cn(-c3ccccc3)nc2-c2cccs2)cc1 | 11.2µM* | ? | ? | nt | ? | ?
Cc1ccc(C(=O)N/C(=C\c2ccc(-c3cccc([N+](=O)[O-])c3)o2)C(=O)NCCCN(C)C)cc1 | -71.3% | 18.4µM* | ? | ? | 14.6µM* | ?
CCCn1c(C)cc(C(=O)CN2C(=O)c3ccccc3S2(=O)=O)c1C | -8.2% | -1.9% | 13.8% | i | 0.3% | nt
COc1cc(C2c3cc4c(cc3OC(C)(N3CCCC3)C2C)OCO4)cc(OC)c1OC (stereo not drawn) | -3.3% | ? | -14.7% | ? | ? | 9.3%
O=C(c1c(F)cccc1F)N(Cc1ccccn1)C1CC1 | 0.4% | -4.1% | 12.6µM* | i | 15.2% | -17.8%
Cc1nc(NCc2cnn(C)c2)sc1-c1ccn(-c2cccc(F)c2)n1 | nt | nt | nt | i | nt | nt
COc1ccc(-c2nc(CSCC(=O)N3CCN(c4ccc(OC)cc4)CC3)c(C)o2)cc1 | -13.7% | nt | ? | nt | nt | nt
COc1ccc(C(=O)Nc2cc([N+](=O)[O-])ccc2N2CCCC2)cc1 | -1.0% | -4.7% | -0.3% | i | -3.1% | -0.2%
Cc1ccc(C(=O)O)cc1N1C(=O)c2cccc3c([N+](=O)[O-])ccc(c23)C1=O | -11.5% | 16.4µM* | ? | nt | ? | ?
COc1ccccc1/C=C/c1nc2ccccc2s1 | -4.0% | nt | -7.9% | nt | nt | nt
O=C(Nc1ccc(F)c(C(F)(F)F)c1)Nc1nnc(-c2ccncc2)s1 | nt | nt | nt | nt | nt | -12.2%
CC(=O)Nc1ccccc1-c1nc(CNC(=O)c2ccc(F)c(F)c2)c(C)o1 | nt | nt | nt | i | nt | nt
CCCN1/C(=C2/SC(=S)N(CC)C2=O)C=Cc2ccccc21 | -27.4% | 13.4% | -16.8% | ? | -0.1% | -6.7%
CC1=CC(=O)C=C(C)C1=NOS(=O)(=O)c1ccccc1 | -111.7% | ? | ? | ? | 20.6µM* | ?
OC[C@@H]1CN(Cc2cccc(C(F)(F)F)c2)C[C@H](n2cnc3c(NCc4ccco4)ncnc32)O1 | -42.2% | -16.4% | -11.3% | i | -17.5% | 0.0%
COc1ccc(/C=C2\CCc3ccccc3C2=O)cc1OC | 9.4% | 2.0% | ? | i | -0.1% | 42.2%
CCCCC(=O)NC(c1ccc(N(C)C)cc1)c1ccc2cccnc2c1O (stereo not drawn) | -62.3% | ? | ? | ? | ? | ?
Cn1c(/C=C/c2ccccc2)nc2ccccc2c1=O | -19.3% | ? | -0.9% | i | ? | 52.9%
CC(CCC(C)[n+]1cccc(C#N)c1)[n+]1cccc(C#N)c1 (stereo not drawn) | 3.4% | nt | 20.4% | nt | nt | nt
Cc1ccc(S(=O)(=O)Nc2ccccc2/C=N/c2nc3ccccc3n2C(C)C)cc1 | -28.8% | 18.4µM* | ? | nt | 14.6µM* | -2.6%
N#CC1=C(N)OC2=C(CCc3ccccc32)C1c1ccccc1Cl (stereo not drawn) | -102.3% | 7.31µM* | 0.0% | i | 4.61µM* | -36.1%

Screening results deposited in PubChem by National Center for Advancing Translational Sciences (NCATS).
